This is an account of results in PubChem BioAssay AID1672 (Johns Hopkins Ion Channel Center, 2009).

The whole screen tested about 310,000 compounds, of which about 2,600 (0.84%) were called active. Many of the other results were omitted from the sample, so actives are more common in it than they were. Unmarked numbers belong to inactive results.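 The calls were made as follows: active = fluorescence ratio B-score at or below minus 3 SD of library scores, with starting-brightness B-score within 2 SD (cut at about -4.2 in these data); inactive = the rest.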

Chain of Inward rectifier potassium channel 2 (Mus musculus) (P35561 whole entry, looked up): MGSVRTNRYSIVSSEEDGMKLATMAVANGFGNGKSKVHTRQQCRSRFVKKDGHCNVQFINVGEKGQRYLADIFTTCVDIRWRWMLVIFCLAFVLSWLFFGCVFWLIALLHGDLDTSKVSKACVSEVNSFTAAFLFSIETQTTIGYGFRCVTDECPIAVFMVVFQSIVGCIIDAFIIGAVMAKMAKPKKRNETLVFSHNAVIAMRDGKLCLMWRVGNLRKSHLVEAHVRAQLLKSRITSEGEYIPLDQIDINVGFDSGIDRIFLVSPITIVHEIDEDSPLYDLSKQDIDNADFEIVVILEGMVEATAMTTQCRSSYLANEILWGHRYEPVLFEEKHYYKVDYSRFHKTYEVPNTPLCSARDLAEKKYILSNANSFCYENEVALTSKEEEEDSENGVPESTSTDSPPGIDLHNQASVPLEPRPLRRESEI

The test has as its target Inward rectifier potassium channel 2 (Mus musculus) (UniProt P35561). The test is described as follows: blocks the mouse Kir2.1 inward-rectifier potassium channel (AID 1672).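 Also: channel flux triggered by added potassium and thallium sulfate stimulus; B-score of peak minus minimum fluorescence over baseline after thallium stimulus; more negative B-score means stronger Kir2.1 block with less thallium influx.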 The note with it: HEK293-Kir2.1, FluxOR thallium flux fluorescence; at 10 µM; stronger effect = lower value.
Consider `OC(CNCc1ccc2c(c1)OCO2)COc1ccccc1` (stereo unspecified), for which the B-score is 0.51.

As for `C=C(C)CNC(=O)c1ccc(OC2CCN(C(=O)COC)CC2)cc1`, the B-score was 2.19.

Regarding `Cn1c(CCCOc2ccc(Cl)cc2Cl)n[nH]c1=S`, the B-score is 1.02.

Consider `CCN1C(=O)[C@@H]2[C@@H](c3ccc(-c4ccccc4)cc3)N3CCCC[C@@]3(C(=O)OC)[C@@H]2C1=O`, for which the B-score is 2.48.

In the case of `CN(Cc1c(F)cccc1Cl)C(=O)CNC(=O)c1ccc2c(c1)OCO2`, the B-score is 0.45.

With `Cn1c(-c2ccco2)nc2cc3ccccc3cc21`, the B-score was 0.04.

As for `CCCCOC(=O)Cn1c(=O)n(CC(=O)OCCCC)c2cc(C)ccc21`, the B-score is -7 (active).

As to `OCCNc1nc2ccccc2n1-c1ncnc2sc3c(c12)CCC3`, the B-score was -8.97 (active).

In the case of `O=C(Nc1cccc(-c2cscn2)c1)C1CCN(Cc2ccsc2)CC1`, the B-score was -7.36 (active).

With `CC1CCCN(CCOCCOc2ccccc2-c2ccccc2)C1` (stereo unspecified), the B-score is -6.74 (active).

On to `CCCCCCn1c(CN2CCCCC2)nc2c1c(=O)n(C)c(=O)n2C`, for which the B-score was -1.63.

Consider `CC(C)c1ccc(S(=O)(=O)N2CCN(C(=O)CN3C(=O)NC(C)(c4ccccc4)C3=O)CC2)cc1` (stereo unspecified), for which the B-score was -0.17.

Take `COc1ccc(CNC(=O)Cc2ccc(-c3ccccc3)cc2)cc1OC`: the B-score is 0.77.

In the case of `c1ccc(Cc2ccc(OCCn3ccnc3)cc2)cc1`, the B-score is -1.84.

On to `Cc1ccc(NC(=S)N(CCN2CCCCC2)Cc2ccco2)cc1C`, for which the B-score is -0.41.

Consider `COc1ccccc1CNS(=O)(=O)c1ccc2c(c1)NC(=O)CS2`, for which the B-score is -3.14.

As for `c1ccc(CSc2nnc(-c3ccco3)n2Cc2ccccc2)cc1`, the B-score was -8.28 (active).

In the case of `CCOc1ccccc1OCC(=O)Nc1ccccc1C(=O)NC1CC1`, the B-score was -2.1.

With `CCOC(=O)c1cc(NC(=O)c2cccnc2)ccn1`, the B-score is 0.04.

With `COc1cc(/C=N/Nc2ccc(C)cc2)cc(Br)c1O`, the B-score was -0.11.

On to `Cc1cc(C)c(-c2csc(NC(=O)CCCc3nc4ccccc4c(=O)[nH]3)n2)c(C)c1`, for which the B-score is 0.9.

As to `c1ccc(CSc2nnc(-c3ccco3)c(-c3ccco3)n2)cc1`, the B-score was 0.54.

`N#CCCN(C(=O)COC(=O)C1CCN(c2ccc(C(F)(F)F)cn2)CC1)c1ccc(F)cc1`: the B-score was 0.96.

For `Cc1ccn2c(=O)c(NC(=O)c3cccc4ccccc34)c(C)nc2c1`, the B-score was -0.25.

As for `O=C(CCl)NNc1nc(-c2ccccc2)c2cc(Cl)ccc2n1`, the B-score is 0.44.

On to `CCCCn1c(N)c(N(CC(C)C)C(=O)c2cccc(S(=O)(=O)N3CCN(C(C)=O)CC3)c2)c(=O)[nH]c1=O`, for which the B-score is -1.82.

Consider `Cc1cc(NC(=O)CCS(=O)(=O)c2ccc(F)cc2)no1`, for which the B-score is -0.47.

Turning to `COc1ccccc1CCNC(=O)C(=O)NCCC1CCCCN1S(=O)(=O)c1cccs1` (stereo unspecified), the B-score is -1.17.

On to `NC(=O)CSc1nnc(NC(=O)c2ccc3ccccc3c2)s1`, for which the B-score was 1.23.

As for `CCn1cc(CCC(=O)NCc2ccc(F)cc2)c2ccccc21`, the B-score was -6.18 (active).

On to `CC(NCc1ccccc1OC1CCCC1)c1ccccc1` (stereo unspecified), for which the B-score was -12.7 (active).

In the case of `CCOc1ccc(S(=O)(=O)N2CCN=C2Cc2ccccc2)cc1C`, the B-score was -3.8.

With `COc1ccc(-c2n[nH]c(C)c2-c2ccccc2OC)c(O)c1`, the B-score is -2.01.

For the compound `Cc1ccc2[nH]c3c(c2c1)CN(C(=O)CN1CCN(c2ccccc2)CC1)CC3`, the B-score is 0.62.

Turning to `COc1ccc2c(c1)CCNC2Cc1ccc(OC)c(O)c1` (stereo unspecified), the B-score is 1.91.

As for `CCCC[C@@H]1CN=C(N)N1CCCC`, the B-score was 0.

For `CN(/N=C/c1ccccc1)C(=S)c1ccccc1`, the B-score is 1.83.

For the compound `Nc1ccccc1/C=N\N=C/c1ccccc1N`, the B-score was -1.02.

As to `CCOc1ccc(C(=O)Nc2cc(Cl)ccc2-n2cncn2)cc1OC`, the B-score was -2.32.

As to `CC(=O)c1cc(CN2CCC(C(=O)Nc3cccc(-c4cscn4)c3)CC2)cs1`, the B-score is -2.25.

For the compound `COc1ccc(C#Cc2c(-c3ccc(OC)cc3)oc3ccc(-c4ccc5c(c4)OCO5)cc23)cc1`, the B-score was 0.43.

On to `CCOc1ccc(C(c2c(C)[nH][nH]c2=O)c2c(C)[nH][nH]c2=O)cc1OCC`, for which the B-score was -0.06.

Consider `CCN(CC)CCC(c1ccc2c(c1)OCO2)c1c(OC)cc(OC)c2c(-c3ccccc3)cc(=O)oc12` (stereo unspecified), for which the B-score was -6.31 (active).

For `O=C(Cc1c[nH]c2ccccc12)OCCOC(=O)Cc1c[nH]c2ccccc12`, the B-score is -7.97 (active).

Take `N=C(N)SCc1cccc2ccccc12`: the B-score was -3.09.

As for `O=C(NC1CCCCC1)c1ccc(-c2ccc(Cl)cc2)o1`, the B-score was 1.25.

In the case of `CC1(C)CC[C@]2(C(=O)O)CC[C@]3(C)C(=CCC4[C@@]5(C)CC[C@H](O)C(C)(C)C5[C@H](O)C[C@]43C)[C@@H]2C1` (stereo partly specified), the B-score is -0.05.

Regarding `Cc1nnc(SCC(=O)N2CCOCC2)[nH]c1=O`, the B-score is -0.42.

For the compound `CCN(CC)C(=O)CC(c1ccc2c(c1)OCO2)c1c(OC)cc(OC)c2c(-c3ccccc3)cc(=O)oc12` (stereo unspecified), the B-score is 1.58.

In the case of `CC(NC(=O)c1ccc(N2CCNCC2)c([N+](=O)[O-])c1)C12CC3CC(CC(C3)C1)C2` (stereo unspecified), the B-score is -8.06 (active).

For `Cc1sc2ncnc(N3CCC(C(=O)NNC(=O)c4ccc(F)cc4)CC3)c2c1C`, the B-score was 0.05.

For `COc1ccc2oc(C(=O)OCC(=O)N(CC(C)C)c3c(N)n(Cc4ccccc4)c(=O)[nH]c3=O)c(C)c2c1`, the B-score is 0.5.

For `CC(=O)Nc1cccc(C(=O)OCC(=O)NCc2cc(C)c(O)c(C)c2)c1`, the B-score was -1.5.

As to `Cc1[nH][nH]c(=O)c1C(c1ccc(-c2ccc(Cl)cc2)o1)c1c(C)[nH][nH]c1=O`, the B-score is -9.44 (active).

On to `Cc1ccc(NC(=O)CN(C)Cc2ccc(F)cc2)c([N+](=O)[O-])c1`, for which the B-score was -0.89.

On to `O=C(CSc1nnc(-c2cnccn2)n1Cc1ccco1)c1ccc(Cl)c(Cl)c1`, for which the B-score is 0.04.

For the compound `NC(=O)c1cc(S(=O)(=O)NCCCc2ccco2)cs1`, the B-score was -1.45.

With `Brc1cnc2ccccc2c1N1CCCCC1`, the B-score was 0.77.

In the case of `COC(=O)c1c(-c2ccsc2)oc2ccc(-c3cc(OC)c(OC)c(OC)c3)cc12`, the B-score was 0.77.

For the compound `O=C(O)C1CC=CCC1C(=O)Nc1ccccc1C(=O)N1CCN(c2ccccc2)CC1` (stereo unspecified), the B-score was -0.23.

Regarding `O=C(Nc1ccccc1)N1CCN(Cc2ccccc2)CC1`, the B-score is 0.76.

Regarding `CCC(c1nnc(SCC(=O)NNC(=O)c2ccccc2)n1Cc1ccccc1)N(C)C` (stereo unspecified), the B-score was 0.93.

`O=C(Cc1ccc(S(=O)(=O)N2CCOCC2)s1)NCCOc1ccccc1F`: the B-score is -0.88.

On to `N=c1n(CCc2ccccc2)c2ccccc2n1Cc1ccccc1F`, for which the B-score is -8.75 (active).

Consider `CN(C1CCS(=O)(=O)C1)S(=O)(=O)c1ccc2ccccc2c1` (stereo unspecified), for which the B-score was -2.88.

`COc1cc(CNCc2cccs2)cc(Br)c1OC`: the B-score is -1.78.

For the compound `Cc1cc(OCCN2CCCC2)cc(C(C)C)c1`, the B-score was -4.28 (active).

Turning to `CC(=O)c1sc(N)nc1C`, the B-score was 0.05.

As to `CCC(=O)OCc1c(C(F)(F)F)nn(C)c1Oc1cccc(C(F)(F)F)c1`, the B-score is -6.22 (active).

For the compound `COc1ccc(C)cc1NC(=O)CSc1nnc2ccc(-c3ccccn3)nn12`, the B-score is 0.98.

For `CC1COc2ccccc2N1S(=O)(=O)c1ccccc1` (stereo unspecified), the B-score was -8.7 (active).

For `C=CCOc1ccc(/C=C/C(=O)OC(C)C(=O)Nc2ccc(NC(C)=O)cc2)cc1` (stereo unspecified), the B-score is 1.98.

Regarding `COc1cc(C(=O)OCC(=O)N(CC(C)C)C2CCS(=O)(=O)C2)ccc1OCC(C)C` (stereo unspecified), the B-score is 1.65.

`CCc1nc(SCC(=O)NNC(=O)c2ccc(C)cc2)c2ccccc2n1`: the B-score was -1.13.

Regarding `Cc1c(Cl)cccc1NC(=S)NCc1ccc2c(c1)OCO2`, the B-score is -1.74.

As to `COc1ccc(CCNC2=C(Cl)C(=O)N(Cc3ccccc3)C2=O)cc1OC`, the B-score was -1.89.

In the case of `O=C(COc1coc(CN2CCN(c3ccccc3)CC2)cc1=O)N1CCc2ccccc21`, the B-score is 0.28.

Consider `COc1ccccc1-c1n[nH]c2c1[C@H](C)CC[C@H]2C(C)C`, for which the B-score is -5.83 (active).

As for `CCOc1ccc(NC(=O)CN(C)C(=O)COc2cccc(CC)c2)cc1OCC`, the B-score is -1.11.

As to `COc1ccc(Nc2cc(Cl)ccc2C(=O)O)cn1`, the B-score is 2.53.

Regarding `Cc1ccc(N2CC(C(=O)N3CCC4(CC3)CC(=O)c3ccccc3O4)CC2=O)cc1C` (stereo unspecified), the B-score is 0.05.

In the case of `CC(=O)C12CC(C)=C(C)CC1CC1C3CCC4=CC(=O)CCC4(C)C3CCC12C` (stereo unspecified), the B-score is 0.6.

Take `CC(NC(=O)CCCC1CCCCC1)c1ccc(S(N)(=O)=O)cc1` (stereo unspecified): the B-score was -5.32 (active).

Take `O=C(/C=C/c1ccc(Cl)cc1Cl)c1cccnc1`: the B-score was -4.49 (active).

Take `COc1ccccc1C(CNC(=O)c1cccc(NS(=O)(=O)c2ccc(Br)cc2)c1)N(C)C` (stereo unspecified): the B-score is -1.8.

Regarding `CCOc1cc(N2CCOCC2)c(OCC)cc1NC(=O)COc1cccc(Cl)c1`, the B-score was -0.59.

With `Cc1ccn2c(=O)nc(SCC(=O)NCc3ccc(F)cc3)nc2c1`, the B-score is -1.27.

Consider `CCCNC(=O)c1onc(CSc2ccc(F)cc2)c1C(=O)NC(C)C`, for which the B-score is -1.25.

Consider `OCc1ccc(-c2ccccc2)c(-c2ccccc2)c1`, for which the B-score was -1.83.

Take `Cn1c(SCC(=O)N2CCCc3ccccc32)nc2ccccc2c1=O`: the B-score was -6.03 (active).

For `CC(C)(C)C(=O)Cn1c(NCCO)nc2ccccc21`, the B-score is -0.4.

With `CC(=O)NC(C)c1nc2ccccc2n1Cc1ccccc1F` (stereo unspecified), the B-score was -2.56.

As for `N=c1c2c(-c3ccccc3)c(-c3ccccc3)n(Cc3ccccc3)c2ncn1CCCO`, the B-score is -6.86 (active).

`Cc1ccc(NC(=O)CSc2nc(=O)n(CCN(C)C)c3c2CCCC3)c(C)c1`: the B-score was -0.41.

Turning to `CCCCN(C(=O)c1ccc(C)o1)c1c(N)n(CCCC)c(=O)[nH]c1=O`, the B-score was 1.81.

Regarding `COc1ccc(C(C#N)(CC(=O)O)c2cnccn2)cc1OC` (stereo unspecified), the B-score was -2.49.
